{"source": "paper PMC13494018", "note": "Unmarked numbers belong to inactive results. How the calls were made is not given here.", "data": [{"target": "PDL1, Q9NZQ7", "sequence (Q9NZQ7 whole entry)": "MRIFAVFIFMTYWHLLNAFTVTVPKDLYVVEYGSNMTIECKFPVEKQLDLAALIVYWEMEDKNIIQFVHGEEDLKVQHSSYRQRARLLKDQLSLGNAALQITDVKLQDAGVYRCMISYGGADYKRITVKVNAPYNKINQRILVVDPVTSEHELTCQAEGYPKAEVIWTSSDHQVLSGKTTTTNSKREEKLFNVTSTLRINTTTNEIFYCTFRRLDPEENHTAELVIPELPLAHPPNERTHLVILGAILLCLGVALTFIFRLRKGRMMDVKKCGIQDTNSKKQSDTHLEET", "values": [{"binder": "d8r1_design_ppi_59_dldesign_0_cycle1_af2pred (protein) MSELSEKLIEAAIAAHRAAAELAALGAPAEAAAHRAKAAKLFGEARKLIQEGDEEKAKKALEEAEALAAAAAAAAKKARAAAAAA", "binding in a display sort": "not found"}, {"binder": "d8r1_design_ppi_1006_dldesign_0_cycle0_af2pred (protein) AAAAAAAKAARTKEVIAKMKELISEAMLAKSEGTGVEALKKAAEEAKKLAKEAKAAGDTAAATVANNAAAFLETAAKAEEEAK", "binding in a display sort": "not found"}, {"binder": "d8r1_design_ppi_457_dldesign_0_cycle1_af2pred (protein) AAAKAAAAAEAEALIAKAEAVVKAIKDFTALAAASTPEDGAAALRAAENLKTTAVDLATQAAALAKALGRPDLATRATAVAQAAKDAM", "binding in a display sort": "not found"}, {"binder": "d8r1_design_ppi_1305_dldesign_0_cycle1_af2pred (protein) MEAEKLAKELLEKAKELAALPMGEASKAAAALAKEYAAKNPEVALKAAKIAYEKAVKDPSVSSKVRQLLAAALAEATYELKKKKAAA", "binding in a display sort": "not found"}, {"binder": "d8r1_design_ppi_901_dldesign_0_cycle1_af2pred (protein) AAAAARADIATLLAFMTKAIAEGDESAANMAANGAIASGAKAGPELAAQAAAEAAAARAAALAAKAAAAA", "binding in a display sort": "not found"}, {"binder": "d8r1_design_ppi_416_dldesign_0_cycle1_af2pred (protein) SDESARIKAETLGRISEAMREARRAAEEGDVERAREAAERAREAGREGAEKALELGDESTAESLRSTAEKVAERAERLAEEAAA", "binding in a display sort": "not found"}, {"binder": "d8r1_design_ppi_1191_dldesign_0_cycle0_af2pred (protein) AAAALAAQAAAYTATYNAASAALAVALADPSFSPQSQKNIAQSQVDAATKALEAATAYDPAQAAAWQAALDAAQAQLAAI", "binding in a display sort": "not found"}, {"binder": "d8r1_design_ppi_20_dldesign_0_cycle1_af2pred (protein) KEEKAEKMKKEAEKYVERAKADAAKLAGSPQAATAAKLAASAEKSAELMKKALEEGDFGLAEVFLAAAKAAAEQLAKMAAA", "binding in a display sort": "not found"}, {"binder": "d8r1_design_ppi_623_dldesign_0_cycle0_af2pred (protein) SAAAAAAAAAAKAALAAAKKKAEEAVKLTPEEAAKVLGEIAAAATAALAAATDAADRAALRAAAAEVFSTGAKNLAKAAKKAEE", "binding in a display sort": "not found"}, {"binder": "d8r1_design_ppi_508_dldesign_0_cycle0_af2pred (protein) AGEEALEKAIKEVKELISEAAKALQESREKGIEKAKEGAKRAEKLKKEAAKEPLAERIGRVLESAKGFLEKLKEALEES", "binding in a display sort": "not found"}, {"binder": "d8r1_design_ppi_360_dldesign_0_cycle1_af2pred (protein) SEAYEKAVEEAAERVAALIKAAVAAGATPAEAWAAAAKKIEEERKKLKEKFGEEQAEEGARRITARAAKALLRAMAAREE", "binding in a display sort": "not found"}, {"binder": "d8r1_design_ppi_14_dldesign_0_cycle1_af2pred (protein) AAAVAAAIEAAMRAAMPSDPAKAAELAALIAAKGLAGAKEAARKAMELFREDPELGKQAFAGVDAARAILAAA", "binding in a display sort": "binds (active)"}, {"binder": "d8r1_design_ppi_310_dldesign_0_cycle1_af2pred (protein) ALAAALNSVAALAKLAAELLETDPAAGKQLAKNVAVALAKLGLTEEAARLKAATPEELKAVAKEAAAAAKAAAAALA", "binding in a display sort": "not found"}, {"binder": "d8r1_design_ppi_713_dldesign_0_cycle1_af2pred (protein) AEFLAQGRAAAAATSPANAAALEAAYAAAKAQEDKMEGMKILLATATTLAAASTPAEAVLIGKAAAYFIADLLS", "binding in a display sort": "not found"}, {"binder": "d8r1_design_ppi_1314_dldesign_0_cycle0_af2pred (protein) SSEEEEAKRLAARAARAAARRLEEAAEERAAEDPEAARRAAEEGRRLAEEAEKGNAEEAKRALTEITRLLREVLA", "binding in a display sort": "not found"}, {"binder": "d8r1_design_ppi_1220_dldesign_0_cycle0_af2pred (protein) KEEEADKLAVEAMRLLGEAAELTKKATTKEQVEAAKKKAEEAKKKAEELLKVDPRKKGLAEALKSAAKKVLEAAEKKEKEL", "binding in a display sort": "not found"}, {"binder": "d8r1_design_ppi_661_dldesign_0_cycle1_af2pred (protein) AAADAAAAAAAATAGANAVAAAQLALELNPKSAIDLAEAAIAHFKKLAATGSPAVAAQANAAIAALEAVKAQAKKKLAAE", "binding in a display sort": "not found"}, {"binder": "d8r1_design_ppi_31_dldesign_0_cycle1_af2pred (protein) DKYSQMAEVWGMLSEVVARVAAELGPEAAEEAIKRAGEAASAAAKDVEEGEKKAKEVKEWADKQLAAAAA", "binding in a display sort": "not found"}, {"binder": "d8r1_design_ppi_948_dldesign_0_cycle0_af2pred (protein) SEEAKKKYEEEKKKLEELRKEAEKLAAADPAAGGAIATLIDNGIAAGDKLYEAGSVESAAKLLESVREKAERLLAELRAAVAA", "binding in a display sort": "not found"}, {"binder": "d8r1_design_ppi_1238_dldesign_0_cycle0_af2pred (protein) MEETKKLIEEARKLAEEARRALKEDKERALELLREAANKASKALALADEESEELAEEAKKVLAEISKVAKELAK", "binding in a display sort": "not found"}, {"binder": "d8r1_design_ppi_227_dldesign_0_cycle1_af2pred (protein) GAKAKAKAVLDKAKEKLAEAMKAALDADESKKPEVYKLIAEAAAALAKGIAAYKAAKNEAQLKEAIAWFEKAIAAAEKAIKLAK", "binding in a display sort": "not found"}, {"binder": "d8r1_design_ppi_587_dldesign_0_cycle1_af2pred (protein) MLTPEALNAIAKLGSEAGSLAAKATPEQKAEGRKLGELVAEKMLASSPEEALEIAKKLLEEGKKDLTYAVATATAASRVLRAYLQQLS", "binding in a display sort": "not found"}, {"binder": "d8r1_design_ppi_891_dldesign_0_cycle0_af2pred (protein) SAVREEAERKAEEVAELAKKDPEKGLEAMKAYLEELVAAGHREAALYAAARAASLMFSDPSTLETAIAVSRYAAELAA", "binding in a display sort": "not found"}, {"binder": "d8r1_design_ppi_701_dldesign_0_cycle1_af2pred (protein) EERRRRGEELLLEALALIGAAARDPAAAPAAVAALRAAAALVPELAPELERAAALVEAGLAAAKEAAAIVGSLALKMAS", "binding in a display sort": "not found"}, {"binder": "d8r1_design_ppi_1118_dldesign_0_cycle0_af2pred (protein) SEGSEALARFAKSMAEVAKIKAEEAAKVDAEVAAIFKEAAKLYEEAAKAAKEDVEKGKKLLTEANKKMAEGLAAMKKKKA", "binding in a display sort": "not found"}, {"binder": "d8r1_design_ppi_516_dldesign_0_cycle1_af2pred (protein) AEEELRRQIEEQGERLEEAAEELRRLAEEARERDPAAGRALEAAAESLRGLVEIAKELDPGSAQGVIQVAERVAERARRLAEEYLAA", "binding in a display sort": "not found"}, {"binder": "d8r1_design_ppi_477_dldesign_0_cycle1_af2pred (protein) SAEDVKRAAAGLKAAAKAYAALAAENKEVKEAAKELEKAAKLLLEDPEKGREKAAEESLKLNQLVIKAAD", "binding in a display sort": "not found"}, {"binder": "d8r1_design_ppi_295_dldesign_0_cycle0_af2pred (protein) SLKEKAEKHLELAQKYAEKAGKLRGVKIEVKGANLEELKALRKEFGAWADEAAKAGDKETAIEATRAAAHLGEAIDLLEEL", "binding in a display sort": "not found"}, {"binder": "d8r1_design_ppi_41_dldesign_0_cycle0_af2pred (protein) RGEEVLERVKESASRAMSLAAKDPSLSEKVLEALALASEAGRAIKTEGVEKGEELAKKAEELTKEIEEEAK", "binding in a display sort": "not found"}, {"binder": "d8r1_design_ppi_1045_dldesign_0_cycle0_af2pred (protein) SADTKEGADLFTKAAEQLLKVGEELLKKGKETGDEKLIKEALKYFEAAAAYAEAAATLAAKADAAAAAKAKELKEKAKKAAEEAKKAL", "binding in a display sort": "not found"}, {"binder": "d8r1_design_ppi_584_dldesign_0_cycle0_af2pred (protein) AAARAAEAAALKAKAKEIAAEAFSYAALSSRDEEAKKEADKKIEELKKLAKEAKAKGLEEAAKFAEDFAEGAETLKKVVEEA", "binding in a display sort": "not found"}, {"binder": "d8r1_design_ppi_271_dldesign_0_cycle0_af2pred (protein) AAAELAATIAAAAAAAAADGPRGLALLAGAILRAFPSLSAETLAEIIRLAAADPAAAAEAIAALAAAHPEAAPALAAALRAALAELA", "binding in a display sort": "not found"}, {"binder": "d8r1_design_ppi_645_dldesign_0_cycle1_af2pred (protein) KIEKAKELLKKAKELLKEAKANPETAIEKAKAALADLSEAASLAAEAAKDPETKEEAEKLLAEAKKLGLEATQLLMKQSSLEEK", "binding in a display sort": "not found"}, {"binder": "d8r1_design_ppi_560_dldesign_0_cycle0_af2pred (protein) SAEEEEEKLREEAEKAVAEAKATAAAFKAQAATATPEKAAALNAAVAALAGLIKIAEDPEARRGASRAAKSVIAHAKRVLAA", "binding in a display sort": "not found"}, {"binder": "d8r1_design_ppi_1335_dldesign_0_cycle0_af2pred (protein) EAAAAATIEAAAKAAAEFTGLPVEEVLALAALAAADPAAARALRERLGEEDPLRAAAADVMLTVVAQAKRELA", "binding in a display sort": "not found"}, {"binder": "d8r1_design_ppi_1162_dldesign_0_cycle1_af2pred (protein) MSLAEEAALEGQKNSPMLGAVLYGHAKRSDAAVAELLLEAAKGDAATARAQARAAAALLPPEEGARLVTDVTAALEADEKDK", "binding in a display sort": "not found"}, {"binder": "d8r1_design_ppi_823_dldesign_0_cycle1_af2pred (protein) SSSEEEIDAKLEAAVAAVKEATALAKAAVAEGPAALPALEAFAAEKTAEFAKLGGVGAAAGAALQAVVDAARAQLA", "binding in a display sort": "not found"}, {"binder": "d8r1_design_ppi_895_dldesign_0_cycle1_af2pred (protein) MTPEAKSAFAAAQSLADAIKLGAKEGLLTPETRAALVEKLRAAAAEAAALDPAIAPQAAALAADAEAAAA", "binding in a display sort": "binds (active)"}]}]}
